From PubChem BioAssay (NCI)
The panel holds about 83,000 compounds, 20% with a hit somewhere; the sample as a whole holds those more often.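 Single-concentration screen, 48 h exposure, 96-well plates. Endpoint: percent growth. Below 10 = active.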 Active and inactive are the calls of the source.

Experiments:
Assay in all cases: NCI-60 one-dose screen, 48 h (100 = growth as untreated, 0 = no growth, -100 = all killed)
Conditions in all cases: 10 µM unless noted
[1] = system: NCI-H23 lung
[2] = system: NCI-H226 lung
[3] = system: NCI-H322M lung
[4] = system: HOP-62 NSCLC
[5] = system: NCI-H460 lung
[6] = system: HOP-92 NSCLC
[7] = system: NCI-H522 lung
[8] = system: A549/ATCC NSCLC
[9] = system: 786-0 renal

Measured: growth

C=C1c2c(C)nn(-c3ccc(NC(C)=O)cc3)c2N(C)C23CC1C1(C)c4c(C)nn(-c5ccc(NC(C)=O)cc5)c4N(C)C(C)(CC12)C3 (stereo not given)
active: [5] 8.58%
inactive: [1] 58.2% | [2] 47.2% | [3] 61.2% | [4] 55.9% | [6] 65% | [7] 42.9% | [8] 26.3% | [9] 43.5%

CCOC(=O)C(=CNc1ccccc1[N+](=O)[O-])C(=O)OCC
inactive: [1] 99% | [2] 88.1% | [3] 96.3% | [4] 107% | [5] 105% | [6] 80.6% | [7] 89.5% | [8] 88.5% | [9] 97.2%

O=C1NCC(=O)N(Cc2ccco2)[C@H]1Cc1ccccc1
inactive: [1] 100% | [2] 89% | [3] 112% | [4] 81.6% | [5] 103% | [6] 88.7% | [7] 88.2% | [8] 102% | [9] 95.1%

COc1cc(-c2cccc([N+](=O)[O-])c2)c(-c2nc(-c3ccccc3)c(-c3ccccc3)n2C2CC2)cc1OC
inactive: [1] 68% | [2] 62.5% | [3] 71.9% | [4] 92.6% | [5] 55.5% | [6] 34.6% | [7] 44% | [8] 44.7% | [9] 73.3%

N#Cc1c(N)n2c(nc1=Nc1ccc(Cl)cc1)sc1cc(Cl)ccc12
inactive: [1] 66.6% | [2] 36.7% | [3] 91% | [4] 96.9% | [5] 95.1% | [6] 76.6% | [7] 93% | [8] 75.4% | [9] 51.4%

C=C(C)C1CCC(=C)C2CCC3(C)OC12/C=C(/COC(C)=O)CCC3O (stereo not given)
inactive: [1] 111% | [2] 102% | [3] 97.9% | [4] 103% | [5] 104% | [6] 60.6% | [7] 93.3% | [8] 74.2% | [9] 106%

COc1cc2c(cc1OC)-c1ccc3cc4c(cc3c1N(CCCN1CCCCC1)C2)OCO4
inactive: [1] 70.4% | [2] 75.8% | [3] 63.6% | [4] 56% | [5] 29.1% | [6] 23.2% | [7] 41.6% | [8] 49.5% | [9] 40.1%

O=C(CC1Sc2ccccc2NC1=O)NNc1ccc(F)cc1 (stereo not given)
inactive: [1] 95.3% | [2] 84.4% | [3] 86.8% | [4] 57.1% | [5] 93.1% | [6] 71.4% | [7] 71.1% | [8] 92.5% | [9] 78.1%

CC(=O)OCCc1ccccc1
inactive: [1] 86.9% | [2] 108% | [3] 103% | [4] 78.1% | [5] 110% | [6] 85.7% | [7] 84.7% | [8] 107% | [9] 91.8%

CC(C)N(CCOC(=O)Nc1ccccc1Cl)C(C)C
inactive: [1] 105% | [2] 86.3% | [3] 102% | [4] 93.3% | [5] 103% | [6] 84.4% | [7] 78.6% | [8] 98.4% | [9] 98.8%

Cc1ccccc1NC(=O)CN(C)C
inactive: [1] 95.7% | [2] 97.9% | [3] 89.9% | [4] 97.9% | [5] 113% | [6] 123% | [7] 82.6% | [8] 95.7% | [9] 99.7%

C=C1C(=O)O[C@H]2[C@H]1CC/C(C(=O)NCCCCCCCCNC(=O)/C1=C/CC[C@@]3(C)O[C@H]3[C@H]3OC(=O)C(=C)[C@@H]3CC1)=C\CC[C@@]1(C)O[C@@H]21
active: [6] 4.35% | [7] -64.5%
inactive: [1] 92.3% | [2] 88.7% | [3] 94.9% | [4] 109% | [5] 110% | [8] 82.9% | [9] 85.1%

CCNCCNc1cc(-c2ccc(C(F)(F)F)cc2)c(C#N)c2nc3cc(Cl)c(Cl)cc3n12
inactive: [2] 99.8%
active: [1] -76.6% | [3] -95.4% | [4] -82.4% | [5] -71.6% | [6] -83.5% | [7] -73.3% | [8] -88.4% | [9] -78%

CCOC(=O)Cc1csc2nc(-c3ccccc3)nn12
inactive: [1] 97.9% | [2] 101% | [3] 125% | [4] 103% | [5] 108% | [6] 79.1% | [7] 103% | [8] 105% | [9] 92%

CNC1(C#N)CCN(Cc2ccccc2)CC1
inactive: [1] 97.6% | [2] 104% | [3] 336% | [4] 87.2% | [5] 108% | [6] 85.1% | [7] 90.1% | [8] 98.1% | [9] 73.1%

O=C(c1ccccc1)c1ccc(N2C(=O)C3C4c5ccccc5C(/C=C/C(=O)c5ccccn5)(c5ccccc54)C3C2=O)cc1 (stereo not given)
active: [5] 6.4% | [9] 2.11%
inactive: [1] 14.2% | [2] 12.7% | [3] 74.9% | [4] 24.3% | [6] 55.6% | [7] 30.6% | [8] 44.3%

Cc1cnc(Nc2ccc(OCCN3CCCC3)cc2)nc1NCc1ccco1
inactive: [1] 70.9% | [2] 45.8% | [3] 81.9% | [4] 60.4% | [5] 72.8% | [6] 54.8% | [7] 70.1% | [8] 76.3% | [9] 60.7%

O=C1Nc2ccc(Cl)cc2/C1=N/N=C/c1c[nH]c2ccccc12
inactive: [1] 86.1% | [2] 81.9% | [3] 75.5% | [4] 80.4% | [5] 72% | [6] 93.1% | [7] 73.2% | [8] 87.2% | [9] 95.8%

Clc1ccc(-c2nc(NCCc3ccccc3)nc3c(NCCc4ccccc4)cnn23)cc1
inactive: [1] 50.8% | [2] 99.7% | [3] 73.7% | [4] 85.3% | [5] 16.3% | [6] 97.7% | [7] 63% | [9] 80%
active: [8] 9.98%

CCCCNCC(=O)Nc1ccc(C(=O)OCC)cc1
inactive: [1] 105% | [2] 89.8% | [3] 105% | [4] 98.7% | [5] 106% | [6] 79.6% | [7] 69.1% | [8] 95.3% | [9] 99.6%

Clc1ccc(-c2nnc(-c3ccco3)o2)cc1
inactive: [1] 91.9% | [2] 91.7% | [3] 93.6% | [4] 80.9% | [5] 108% | [6] 72.6% | [7] 99.1% | [8] 96.8% | [9] 86.8%

O=C(/C=C/C12c3ccccc3C(c3ccccc31)C1C(=O)N(c3ccc(Cl)cc3)C(=O)C12)c1ccccn1 (stereo not given)
active: [1] -22.6% | [2] -49.3% | [4] 5.06% | [5] -32.3% | [6] -53.7% | [7] -6.34% | [8] 5.63% | [9] -60.7%
inactive: [3] 11.3%

O=C1Nc2ccccc2/C1=N/N=C/c1ccsc1
inactive: [1] 95.2% | [2] 106% | [3] 100% | [4] 110% | [5] 105% | [6] 109% | [7] 93.8% | [8] 107% | [9] 108%

CCN(CC)CC(O)CNc1c2ccc(Cl)cc2nc2ccc(OC)cc12 (stereo not given)
inactive: [2] 46.7%
active: [1] -39.1% | [3] -27.1% | [4] -47.1% | [5] 0.742% | [6] -13.9% | [7] -65.7% | [8] -72.9% | [9] -16.1%

CCOC(=O)C(O)C(O)(c1ccccc1)c1ccccc1 (stereo not given)
inactive: [1] 102% | [2] 90.2% | [3] 96.7% | [4] 97% | [5] 110% | [6] 113% | [7] 92.8% | [8] 95.6% | [9] 102%

CC(C)(C)OC(=O)N1Cc2cc3ccccc3nc2C1CO (stereo not given)
inactive: [1] 85.9% | [2] 92.1% | [3] 104% | [4] 102% | [5] 107% | [6] 96.7% | [7] 110% | [8] 95.6% | [9] 95.8%

COc1cc(C2CC(=O)Nc3n[nH]c(-c4ccccc4)c32)cc(OC)c1OC (stereo not given)
inactive: [1] 81.6% | [2] 91.8% | [3] 94.1% | [4] 58% | [5] 67.5% | [6] 77.4% | [7] 30.1% | [8] 46% | [9] 75.3%

COc1ccc(O)c(-c2cc(-c3ccccc3)c(C#N)c(=O)[nH]2)c1
inactive: [1] 84.1% | [2] 88.5% | [3] 96.4% | [4] 85.5% | [5] 92.5% | [6] 61.5% | [7] 65.6% | [8] 84.1% | [9] 85.4%

COc1ccc(-c2cn(-c3cccc(C(=O)/C=C/c4cc(OC)c(OC)c(OC)c4)c3)c(=O)[nH]2)cc1
active: [1] -2.28% | [5] -44.1% | [6] -3.4% | [7] -38.7% | [9] -89.4%
inactive: [2] 32.9% | [3] 106% | [4] 229% | [8] 46.4%

COc1cc(/C=C2\C=C(c3ccccc3)N(CCc3ccccc3)C2=O)cc(OC)c1OC
inactive: [1] 74.1% | [2] 67.6% | [3] 70.1% | [4] 61.6% | [5] 76.1% | [6] 41.3% | [7] 65.7% | [8] 70.4% | [9] 11.7%
